Experimental data reported in the supplement of paper PMC11732987, “Enantioselective OTUD7B fragment discovery through chemoproteomics screening and high-throughput optimisation” (Communications Chemistry, 2025).

What was measured:
Assay in all cases: log2 ratio of Biotin-Ahx-Ub-VS probe labelling (fragment/DMSO); higher = less target engagement (more negative = stronger competition), active = hit call of the paper (q ≤ 0.05, log2 ratio ≤ -1)
Settings in all cases: compound concentration: 200 uM; treatment time: 3 h
USP19 = target: T1, USP19 (UniProt O94966)
T1 sequence (whole entry): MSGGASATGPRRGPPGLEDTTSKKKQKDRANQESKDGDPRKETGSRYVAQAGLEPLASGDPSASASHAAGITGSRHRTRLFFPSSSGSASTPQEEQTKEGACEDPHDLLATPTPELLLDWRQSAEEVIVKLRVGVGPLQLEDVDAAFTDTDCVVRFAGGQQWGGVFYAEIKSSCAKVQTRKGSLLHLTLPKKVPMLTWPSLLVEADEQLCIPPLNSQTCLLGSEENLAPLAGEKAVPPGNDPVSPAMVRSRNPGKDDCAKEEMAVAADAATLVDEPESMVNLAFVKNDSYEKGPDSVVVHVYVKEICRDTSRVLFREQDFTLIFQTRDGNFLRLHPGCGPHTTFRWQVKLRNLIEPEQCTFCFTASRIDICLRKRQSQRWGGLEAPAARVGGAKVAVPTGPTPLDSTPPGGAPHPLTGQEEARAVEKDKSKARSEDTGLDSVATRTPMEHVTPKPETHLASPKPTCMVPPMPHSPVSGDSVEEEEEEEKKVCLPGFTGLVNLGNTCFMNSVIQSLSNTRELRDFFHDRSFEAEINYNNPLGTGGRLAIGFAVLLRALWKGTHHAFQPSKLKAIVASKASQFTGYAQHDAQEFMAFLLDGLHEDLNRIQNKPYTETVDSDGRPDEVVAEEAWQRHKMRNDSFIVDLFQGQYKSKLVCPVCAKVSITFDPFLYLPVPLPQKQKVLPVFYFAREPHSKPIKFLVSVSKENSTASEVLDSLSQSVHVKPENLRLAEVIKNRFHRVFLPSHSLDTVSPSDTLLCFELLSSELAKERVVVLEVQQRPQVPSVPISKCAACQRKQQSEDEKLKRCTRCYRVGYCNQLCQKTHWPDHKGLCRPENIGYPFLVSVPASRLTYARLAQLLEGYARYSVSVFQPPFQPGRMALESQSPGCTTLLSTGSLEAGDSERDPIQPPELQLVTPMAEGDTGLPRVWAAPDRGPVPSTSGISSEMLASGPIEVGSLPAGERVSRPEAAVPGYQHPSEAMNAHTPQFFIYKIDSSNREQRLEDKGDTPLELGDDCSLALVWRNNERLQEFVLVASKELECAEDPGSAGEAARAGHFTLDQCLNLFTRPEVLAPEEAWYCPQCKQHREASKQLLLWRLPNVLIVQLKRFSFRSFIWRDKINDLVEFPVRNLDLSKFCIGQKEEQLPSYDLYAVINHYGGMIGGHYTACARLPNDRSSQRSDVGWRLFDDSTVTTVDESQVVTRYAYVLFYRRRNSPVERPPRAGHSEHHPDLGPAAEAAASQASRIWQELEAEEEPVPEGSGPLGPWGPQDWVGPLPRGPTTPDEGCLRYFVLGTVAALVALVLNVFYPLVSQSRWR
Procedure, shortened: (§1)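 Triplicate samples of HEK293T lysate, 495 µg each, received fragment at 200 µM or vehicle for 3 h, followed by Biotin-Ahx-Ub-VS (0.5 µM final) for 1 h. After NeutrAvidin enrichment of labelled DUBs and LysC/trypsin digestion, peptides were run by diaPASEF LC-MS/MS. The values are average log2 fragment/vehicle ratios from global-median-normalised Spectronaut label-free quantities, tested by unpaired t-test on proteins having ≥2 unique peptides.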

USP24 = USP24 (UniProt Q9UPU5)
Sequence of USP24 (Q9UPU5 whole entry): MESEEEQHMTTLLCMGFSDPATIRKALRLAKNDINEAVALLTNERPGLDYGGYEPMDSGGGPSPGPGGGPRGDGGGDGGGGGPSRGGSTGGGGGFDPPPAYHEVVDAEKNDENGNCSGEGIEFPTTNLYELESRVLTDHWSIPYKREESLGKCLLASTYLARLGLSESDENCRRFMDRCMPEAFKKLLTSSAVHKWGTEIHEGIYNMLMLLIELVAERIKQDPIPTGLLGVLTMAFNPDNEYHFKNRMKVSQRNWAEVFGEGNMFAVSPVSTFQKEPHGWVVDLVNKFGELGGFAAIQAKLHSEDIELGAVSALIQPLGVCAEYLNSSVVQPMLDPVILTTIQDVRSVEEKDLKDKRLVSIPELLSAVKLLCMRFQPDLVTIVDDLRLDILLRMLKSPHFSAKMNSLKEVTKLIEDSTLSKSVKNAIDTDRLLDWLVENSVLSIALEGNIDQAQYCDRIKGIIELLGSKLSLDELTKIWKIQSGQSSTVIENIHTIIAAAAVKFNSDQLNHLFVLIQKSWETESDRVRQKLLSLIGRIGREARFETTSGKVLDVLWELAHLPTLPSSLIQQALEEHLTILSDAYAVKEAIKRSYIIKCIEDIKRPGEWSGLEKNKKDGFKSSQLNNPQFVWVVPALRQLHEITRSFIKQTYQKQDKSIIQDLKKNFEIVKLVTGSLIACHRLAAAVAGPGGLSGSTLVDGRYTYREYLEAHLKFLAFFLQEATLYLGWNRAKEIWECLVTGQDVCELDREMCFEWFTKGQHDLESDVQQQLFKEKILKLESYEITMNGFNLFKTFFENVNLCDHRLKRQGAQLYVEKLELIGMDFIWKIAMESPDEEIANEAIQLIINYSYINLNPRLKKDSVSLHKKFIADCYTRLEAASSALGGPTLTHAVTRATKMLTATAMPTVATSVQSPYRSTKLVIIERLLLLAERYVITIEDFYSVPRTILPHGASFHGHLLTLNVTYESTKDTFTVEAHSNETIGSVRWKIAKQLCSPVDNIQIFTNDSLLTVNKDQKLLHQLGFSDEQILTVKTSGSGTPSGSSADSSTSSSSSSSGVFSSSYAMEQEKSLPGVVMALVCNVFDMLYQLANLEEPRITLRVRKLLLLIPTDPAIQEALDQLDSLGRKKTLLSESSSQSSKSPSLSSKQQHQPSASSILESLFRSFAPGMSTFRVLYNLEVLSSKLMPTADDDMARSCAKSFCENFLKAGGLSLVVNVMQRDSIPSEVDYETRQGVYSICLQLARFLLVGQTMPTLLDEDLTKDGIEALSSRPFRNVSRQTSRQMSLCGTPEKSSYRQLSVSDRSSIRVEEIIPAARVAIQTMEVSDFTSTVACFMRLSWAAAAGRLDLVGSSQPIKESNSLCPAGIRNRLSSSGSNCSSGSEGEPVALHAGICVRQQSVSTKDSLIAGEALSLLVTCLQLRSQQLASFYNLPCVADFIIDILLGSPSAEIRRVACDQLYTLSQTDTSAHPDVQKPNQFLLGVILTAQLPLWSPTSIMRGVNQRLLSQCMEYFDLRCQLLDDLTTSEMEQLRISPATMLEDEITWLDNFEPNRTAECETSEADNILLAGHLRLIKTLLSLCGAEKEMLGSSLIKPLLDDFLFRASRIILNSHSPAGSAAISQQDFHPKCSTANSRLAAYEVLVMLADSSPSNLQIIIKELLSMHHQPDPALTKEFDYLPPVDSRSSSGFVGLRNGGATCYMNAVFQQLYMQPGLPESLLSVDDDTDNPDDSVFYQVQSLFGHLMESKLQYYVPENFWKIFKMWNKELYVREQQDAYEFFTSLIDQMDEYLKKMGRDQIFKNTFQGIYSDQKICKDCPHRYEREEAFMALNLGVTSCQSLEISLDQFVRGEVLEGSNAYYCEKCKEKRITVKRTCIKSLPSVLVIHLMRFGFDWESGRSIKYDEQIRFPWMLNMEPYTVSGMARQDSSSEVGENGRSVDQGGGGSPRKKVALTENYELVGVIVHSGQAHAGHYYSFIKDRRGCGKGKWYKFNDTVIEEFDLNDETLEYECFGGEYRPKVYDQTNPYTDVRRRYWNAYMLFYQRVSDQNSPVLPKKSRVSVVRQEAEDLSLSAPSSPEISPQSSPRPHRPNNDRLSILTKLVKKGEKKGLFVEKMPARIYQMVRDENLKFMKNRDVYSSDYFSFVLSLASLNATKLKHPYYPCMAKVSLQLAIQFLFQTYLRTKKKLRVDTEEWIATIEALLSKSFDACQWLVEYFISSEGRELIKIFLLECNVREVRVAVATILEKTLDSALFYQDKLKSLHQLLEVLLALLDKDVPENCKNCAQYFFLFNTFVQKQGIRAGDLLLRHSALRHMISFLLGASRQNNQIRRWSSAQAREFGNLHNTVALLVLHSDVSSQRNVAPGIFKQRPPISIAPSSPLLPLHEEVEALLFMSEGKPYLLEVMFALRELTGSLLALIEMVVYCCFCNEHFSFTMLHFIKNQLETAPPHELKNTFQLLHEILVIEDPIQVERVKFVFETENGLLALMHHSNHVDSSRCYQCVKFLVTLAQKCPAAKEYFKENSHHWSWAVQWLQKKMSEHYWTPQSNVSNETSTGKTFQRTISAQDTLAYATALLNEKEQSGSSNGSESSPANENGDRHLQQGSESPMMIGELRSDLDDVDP
Procedure, shortened: as §1

USP25 = target: T2, USP25 (UniProt Q9UHP3)
T2 sequence (whole entry): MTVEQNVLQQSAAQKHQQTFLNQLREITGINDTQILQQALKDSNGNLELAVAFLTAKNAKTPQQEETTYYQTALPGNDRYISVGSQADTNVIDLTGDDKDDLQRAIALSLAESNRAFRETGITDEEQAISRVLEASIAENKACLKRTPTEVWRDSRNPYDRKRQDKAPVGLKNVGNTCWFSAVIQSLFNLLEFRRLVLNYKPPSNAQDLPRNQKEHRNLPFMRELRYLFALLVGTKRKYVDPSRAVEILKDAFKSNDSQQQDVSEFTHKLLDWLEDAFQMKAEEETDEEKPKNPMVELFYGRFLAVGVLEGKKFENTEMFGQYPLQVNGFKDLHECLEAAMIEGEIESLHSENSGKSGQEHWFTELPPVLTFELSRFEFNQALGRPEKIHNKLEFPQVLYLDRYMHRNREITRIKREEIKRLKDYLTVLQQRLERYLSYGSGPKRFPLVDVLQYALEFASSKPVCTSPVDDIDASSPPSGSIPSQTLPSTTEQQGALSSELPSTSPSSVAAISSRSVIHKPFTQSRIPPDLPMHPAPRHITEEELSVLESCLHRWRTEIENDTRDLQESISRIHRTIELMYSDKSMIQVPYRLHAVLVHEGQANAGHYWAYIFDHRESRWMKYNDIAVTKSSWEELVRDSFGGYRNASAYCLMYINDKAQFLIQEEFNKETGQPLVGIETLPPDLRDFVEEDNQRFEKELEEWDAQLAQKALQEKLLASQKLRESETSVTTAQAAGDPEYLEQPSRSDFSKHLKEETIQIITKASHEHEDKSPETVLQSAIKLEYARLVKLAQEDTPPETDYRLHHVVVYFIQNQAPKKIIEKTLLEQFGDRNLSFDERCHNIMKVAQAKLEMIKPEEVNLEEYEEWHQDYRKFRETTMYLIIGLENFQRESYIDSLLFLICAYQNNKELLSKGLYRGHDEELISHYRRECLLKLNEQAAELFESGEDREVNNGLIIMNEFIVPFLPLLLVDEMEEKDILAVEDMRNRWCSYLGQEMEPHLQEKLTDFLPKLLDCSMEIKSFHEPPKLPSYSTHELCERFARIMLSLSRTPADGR
Procedure, shortened: as §1

USP28 = target: T3, USP28 (UniProt Q96RU2)
T3 sequence (whole entry): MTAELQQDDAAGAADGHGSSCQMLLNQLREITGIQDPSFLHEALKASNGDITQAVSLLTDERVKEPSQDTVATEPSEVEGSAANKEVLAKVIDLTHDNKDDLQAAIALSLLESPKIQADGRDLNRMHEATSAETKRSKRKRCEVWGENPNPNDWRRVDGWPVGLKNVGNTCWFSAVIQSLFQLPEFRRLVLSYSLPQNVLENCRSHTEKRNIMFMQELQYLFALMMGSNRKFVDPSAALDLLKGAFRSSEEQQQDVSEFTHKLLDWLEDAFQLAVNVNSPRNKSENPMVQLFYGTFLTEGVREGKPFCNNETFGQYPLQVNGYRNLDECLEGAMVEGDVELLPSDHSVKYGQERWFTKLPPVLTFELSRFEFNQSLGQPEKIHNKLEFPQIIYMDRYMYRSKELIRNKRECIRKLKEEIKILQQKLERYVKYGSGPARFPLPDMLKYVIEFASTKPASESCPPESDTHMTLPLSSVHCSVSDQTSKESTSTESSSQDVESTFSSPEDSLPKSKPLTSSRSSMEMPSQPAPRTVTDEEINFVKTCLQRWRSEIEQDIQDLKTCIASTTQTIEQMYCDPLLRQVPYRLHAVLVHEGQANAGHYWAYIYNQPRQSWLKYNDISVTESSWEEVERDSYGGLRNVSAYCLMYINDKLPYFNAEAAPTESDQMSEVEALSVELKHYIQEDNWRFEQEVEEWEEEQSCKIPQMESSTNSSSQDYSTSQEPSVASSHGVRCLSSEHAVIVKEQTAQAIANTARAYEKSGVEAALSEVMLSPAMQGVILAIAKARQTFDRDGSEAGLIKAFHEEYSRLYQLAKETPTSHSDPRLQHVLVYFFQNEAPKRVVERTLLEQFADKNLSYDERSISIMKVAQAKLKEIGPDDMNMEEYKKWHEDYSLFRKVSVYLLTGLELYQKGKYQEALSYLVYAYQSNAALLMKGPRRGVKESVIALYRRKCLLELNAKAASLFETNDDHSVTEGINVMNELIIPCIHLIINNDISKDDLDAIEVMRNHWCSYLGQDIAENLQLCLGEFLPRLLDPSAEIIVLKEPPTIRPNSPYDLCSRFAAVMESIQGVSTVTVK
Procedure, shortened: as §1

Measured: log2 ratio of Biotin-Ahx-Ub-VS probe labelling

O=C(CCl)N1CCOCCC1c1ccccc1 (centres undefined)
inactive: USP19 -0.132 | USP24 -0.633 | USP25 0.0233 | USP28 -0.12
